Assay results from the supplement of paper PMC10849652.
The full data set covers some 8,800 targets. This sample favours those with a hit. About 0.5% of all pairs of compound and target were hits.

What was measured:
Test in all cases: log2 fold change, soluble protein after heating vs DMSO (PISA); higher = thermal stabilisation; K562 lysate, 10 uM; active = over 0.2 and 3.5 SD of the protein, either way, in both replicates (recomputed)
vemurafenib = compound: CCCS(=O)(=O)Nc1ccc(F)c(C(=O)c2c[nH]c3ncc(-c4ccc(Cl)cc4)cc23)c1F [vemurafenib]
Procedure, shortened: (§1)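 Pellets of K562 cells were dounce-homogenised in PBS pH 7.4 with 1 mM MgCl2, and the crude extract was held at 1 mg/mL protein for a 30 min treatment with 10 μM compound. Aliquots were heated for 3 min over 48°C-58°C and pooled before NP-40 was added to 0.5% at 4°C. The supernatant from 21,000xg for 90 min was quantified by TMTpro 16plex LC-MS/MS with channel sums equalised. Values are reported from duplicates as log-two fold change in thermal stability relative to solvent controls.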

[1] = compound: CCCS(=O)(=O)Nc1ccc(F)c(C(=O)c2c[nH]c3ncc(Cl)cc23)c1F
Procedure, shortened: as §1

barasertib = compound: CCN(CCCOc1ccc2c(Nc3cc(CC(=O)Nc4cccc(F)c4)[nH]n3)ncnc2c1)CCOP(=O)(O)O [barasertib]
Procedure, shortened: as §1

[2] = compound: CC[C@@H]1C(=O)N(C)c2cnc(Nc3ccc(C(=O)NC4CCN(C)CC4)cc3OC)nc2N1C1CCCC1
Procedure, shortened: as §1

volasertib = compound: CC[C@@H]1C(=O)N(C)c2cnc(Nc3ccc(C(=O)N[C@H]4CC[C@H](N5CCN(CC6CC6)CC5)CC4)cc3OC)nc2N1C(C)C [volasertib]
Procedure, shortened: as §1

[3] = compound: CCn1c(C(=O)N(C2CC2)C2CC2)cc2c3c(ncn3C)c(Nc3cc(C)n(C)n3)nc21
Procedure, shortened: as §1

[4] = compound: CCn1cc(-c2ccnc3[nH]c(-c4cccc(CN(C)C)c4)cc23)c(-c2ccc(NC(=O)N(C)C)cc2)n1
Procedure, shortened: as §1

[5] = compound: CN1CCC(CNc2ccc3ncc(-c4cccc(OC(F)(F)F)c4)n3n2)CC1
Procedure, shortened: as §1

saracatinib = compound: CN1CCN(CCOc2cc(OC3CCOCC3)c3c(Nc4c(Cl)ccc5c4OCO5)ncnc3c2)CC1 [saracatinib]
Procedure, shortened: as §1

sotrastaurin = compound: CN1CCN(c2nc(C3=C(c4c[nH]c5ccccc45)C(=O)NC3=O)c3ccccc3n2)CC1 [sotrastaurin]
Procedure, shortened: as §1

Measured: log2 fold change

ILRUN (UniProt Q9H6K1)
inactive: vemurafenib -0.012 | [1] 0.048 | barasertib 0.06 | [2] -0.001 | volasertib -0.058 | [3] -0.059 | [4] -0.109 | [5] 0.067 | saracatinib 0.024 | sotrastaurin -0.003

IGF2BP2 isoform 6 (UniProt Q9Y6M1)
inactive: [1] -0.003 | volasertib -0.153

HNRNPD (UniProt D6RF44)
inactive: sotrastaurin 0.079

H3-3A (UniProt P84243)
inactive: vemurafenib 0.027 | [1] 0.015 | barasertib 0.067 | [2] -0.017 | volasertib -0.006 | [4] 0.027 | [5] -0.025 | sotrastaurin -0.028

ITM2B (UniProt Q9Y287)
inactive: vemurafenib 0.021 | barasertib 0.258 | [3] -0.012 | [4] -0.141 | [5] 0.069 | saracatinib -0.053 | sotrastaurin -0.012

GNB4 (UniProt Q9HAV0)
inactive: [1] 0.089 | barasertib -0.046 | [2] -0.018 | volasertib -0.036 | [3] 0.016 | [4] 0.001 | [5] 0.166 | saracatinib -0.165 | sotrastaurin -0.04

GTPBP6 (UniProt O43824)
Chain of UniProt O43824 (O43824 whole entry, looked up): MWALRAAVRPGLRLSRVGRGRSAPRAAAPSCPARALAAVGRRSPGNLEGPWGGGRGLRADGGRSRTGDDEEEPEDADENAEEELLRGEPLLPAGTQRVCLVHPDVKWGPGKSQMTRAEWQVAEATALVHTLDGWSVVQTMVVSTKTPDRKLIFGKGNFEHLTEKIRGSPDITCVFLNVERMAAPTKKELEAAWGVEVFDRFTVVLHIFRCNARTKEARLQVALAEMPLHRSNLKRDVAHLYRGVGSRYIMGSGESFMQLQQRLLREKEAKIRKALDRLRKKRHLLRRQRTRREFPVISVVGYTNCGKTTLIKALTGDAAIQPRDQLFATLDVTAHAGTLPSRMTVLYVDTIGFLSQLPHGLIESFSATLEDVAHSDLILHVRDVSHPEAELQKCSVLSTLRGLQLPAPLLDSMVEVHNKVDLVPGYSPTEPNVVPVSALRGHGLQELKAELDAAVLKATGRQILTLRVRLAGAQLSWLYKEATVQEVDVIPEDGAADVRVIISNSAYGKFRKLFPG
inactive: vemurafenib -0.089 | [2] 0.32 | [4] -0.062 | [5] -0.096 | saracatinib -0.166

JAK3 (UniProt P52333)
inactive: vemurafenib -0.127 | [1] 0.014 | barasertib 0.064 | volasertib -0.062 | [4] 0.524 | [5] -0.488 | sotrastaurin 0.014

HNRNPL, A0A3B3ITJ4
inactive: [1] 0.087 | barasertib 0.14 | volasertib -0.072

HTT (UniProt P42858)
Chain of UniProt P42858 (P42858 whole entry, looked up): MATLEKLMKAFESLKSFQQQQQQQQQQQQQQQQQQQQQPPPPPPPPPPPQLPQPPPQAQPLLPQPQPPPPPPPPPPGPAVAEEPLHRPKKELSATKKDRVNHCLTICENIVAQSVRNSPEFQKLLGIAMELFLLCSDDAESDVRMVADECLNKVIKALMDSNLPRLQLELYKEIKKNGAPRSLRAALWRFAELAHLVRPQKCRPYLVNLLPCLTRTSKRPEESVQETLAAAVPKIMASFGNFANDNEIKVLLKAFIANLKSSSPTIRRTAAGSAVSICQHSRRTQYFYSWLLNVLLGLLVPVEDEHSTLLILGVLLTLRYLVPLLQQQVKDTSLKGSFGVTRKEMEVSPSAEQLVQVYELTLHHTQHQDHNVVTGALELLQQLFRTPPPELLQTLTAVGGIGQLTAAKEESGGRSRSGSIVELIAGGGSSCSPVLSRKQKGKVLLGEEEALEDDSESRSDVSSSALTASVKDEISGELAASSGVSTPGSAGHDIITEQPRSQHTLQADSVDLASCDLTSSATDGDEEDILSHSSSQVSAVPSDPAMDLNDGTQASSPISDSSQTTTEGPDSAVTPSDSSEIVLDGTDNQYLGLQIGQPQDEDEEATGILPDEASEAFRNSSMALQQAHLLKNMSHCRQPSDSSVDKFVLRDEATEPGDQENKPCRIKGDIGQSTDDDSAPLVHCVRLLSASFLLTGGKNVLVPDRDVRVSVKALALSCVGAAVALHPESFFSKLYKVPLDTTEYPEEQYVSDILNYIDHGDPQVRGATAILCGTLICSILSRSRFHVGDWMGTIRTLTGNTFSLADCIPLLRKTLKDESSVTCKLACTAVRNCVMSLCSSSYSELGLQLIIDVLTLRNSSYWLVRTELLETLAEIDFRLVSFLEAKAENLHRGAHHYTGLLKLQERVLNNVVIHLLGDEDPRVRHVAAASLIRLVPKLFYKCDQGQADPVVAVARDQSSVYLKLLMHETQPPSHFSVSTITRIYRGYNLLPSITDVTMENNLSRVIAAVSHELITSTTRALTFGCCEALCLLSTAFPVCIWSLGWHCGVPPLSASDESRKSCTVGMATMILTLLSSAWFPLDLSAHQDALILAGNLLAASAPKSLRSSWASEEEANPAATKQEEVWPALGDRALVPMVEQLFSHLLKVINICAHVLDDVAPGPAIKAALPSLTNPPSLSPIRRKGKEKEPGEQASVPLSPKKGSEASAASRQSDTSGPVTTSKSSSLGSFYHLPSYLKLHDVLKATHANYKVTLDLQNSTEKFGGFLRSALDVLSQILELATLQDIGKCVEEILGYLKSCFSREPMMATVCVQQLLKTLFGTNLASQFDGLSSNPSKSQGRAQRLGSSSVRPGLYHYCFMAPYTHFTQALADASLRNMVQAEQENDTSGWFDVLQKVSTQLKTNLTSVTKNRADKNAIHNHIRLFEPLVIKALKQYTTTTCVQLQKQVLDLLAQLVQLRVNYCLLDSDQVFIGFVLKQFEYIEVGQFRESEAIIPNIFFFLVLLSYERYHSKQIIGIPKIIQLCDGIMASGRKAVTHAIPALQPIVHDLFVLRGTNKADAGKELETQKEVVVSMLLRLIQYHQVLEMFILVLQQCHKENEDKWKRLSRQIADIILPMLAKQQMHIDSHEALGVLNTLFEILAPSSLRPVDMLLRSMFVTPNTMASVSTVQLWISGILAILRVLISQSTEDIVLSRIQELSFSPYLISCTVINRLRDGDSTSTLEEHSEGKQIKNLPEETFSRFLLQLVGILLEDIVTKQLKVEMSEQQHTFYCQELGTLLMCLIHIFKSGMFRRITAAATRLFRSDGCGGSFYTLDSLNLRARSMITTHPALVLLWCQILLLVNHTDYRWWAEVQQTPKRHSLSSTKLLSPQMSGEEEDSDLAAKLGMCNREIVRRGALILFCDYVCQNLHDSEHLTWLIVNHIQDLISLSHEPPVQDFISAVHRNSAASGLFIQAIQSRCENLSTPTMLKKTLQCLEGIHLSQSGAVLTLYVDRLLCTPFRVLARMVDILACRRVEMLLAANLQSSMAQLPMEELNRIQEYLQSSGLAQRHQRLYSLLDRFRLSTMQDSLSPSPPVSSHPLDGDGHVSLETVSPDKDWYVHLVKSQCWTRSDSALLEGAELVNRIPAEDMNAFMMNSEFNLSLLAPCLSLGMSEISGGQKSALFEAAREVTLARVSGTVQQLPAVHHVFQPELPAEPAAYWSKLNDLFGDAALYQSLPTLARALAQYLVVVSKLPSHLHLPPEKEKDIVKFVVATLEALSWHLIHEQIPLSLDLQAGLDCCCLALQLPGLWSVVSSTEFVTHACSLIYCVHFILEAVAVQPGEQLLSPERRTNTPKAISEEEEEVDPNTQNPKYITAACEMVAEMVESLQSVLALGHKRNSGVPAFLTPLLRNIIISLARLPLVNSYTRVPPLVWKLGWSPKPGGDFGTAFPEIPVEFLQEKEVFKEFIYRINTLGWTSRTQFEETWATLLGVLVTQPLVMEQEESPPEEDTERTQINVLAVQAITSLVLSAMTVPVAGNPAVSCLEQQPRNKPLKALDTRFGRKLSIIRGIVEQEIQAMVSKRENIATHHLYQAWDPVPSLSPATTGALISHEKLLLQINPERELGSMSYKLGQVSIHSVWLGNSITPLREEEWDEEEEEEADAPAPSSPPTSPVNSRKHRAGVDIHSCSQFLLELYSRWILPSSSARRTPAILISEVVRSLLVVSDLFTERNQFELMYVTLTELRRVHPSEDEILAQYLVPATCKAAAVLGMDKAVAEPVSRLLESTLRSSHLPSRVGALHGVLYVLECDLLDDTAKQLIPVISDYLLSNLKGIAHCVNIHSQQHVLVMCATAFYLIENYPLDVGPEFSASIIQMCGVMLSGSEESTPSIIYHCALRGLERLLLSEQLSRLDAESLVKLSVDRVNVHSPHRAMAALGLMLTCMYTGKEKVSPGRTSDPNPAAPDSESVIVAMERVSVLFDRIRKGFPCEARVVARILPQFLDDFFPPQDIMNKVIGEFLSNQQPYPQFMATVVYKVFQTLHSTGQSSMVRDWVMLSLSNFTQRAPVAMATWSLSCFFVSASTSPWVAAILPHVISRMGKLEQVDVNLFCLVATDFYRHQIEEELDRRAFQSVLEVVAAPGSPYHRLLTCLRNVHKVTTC
inactive: vemurafenib -0.083 | barasertib 0.044 | [2] -0.063 | [3] 0.052 | [4] -0.039 | [5] 0.152 | saracatinib -0.033 | sotrastaurin 0.01

KATNBL1 (UniProt Q9H079)
inactive: vemurafenib -0.011 | [1] -0.03 | [2] 0.284 | volasertib 0.039 | [4] -0.105 | [5] 0.055 | saracatinib -0.068 | sotrastaurin -0.004

HECW2 (UniProt Q9P2P5)
inactive: vemurafenib 0.026 | [2] -0.213 | [3] -0.04 | saracatinib 0.055 | sotrastaurin 0.065

HMGA1 isoform 2 (UniProt P17096)
active: [4] 0.875
inactive: [1] 0.019 | volasertib 0.034 | [3] 0.027 | [5] -0.339 | saracatinib 0.053 | sotrastaurin -0.106

GORASP1 (UniProt Q9BQQ3)
inactive: vemurafenib 0.011 | [1] -0.016 | [2] -0.065 | volasertib 0.092 | [3] -0.019 | [4] -0.025 | [5] 0.08 | saracatinib 0.03 | sotrastaurin 0.016

ITPR2 (UniProt Q14571)
inactive: [1] -0.044 | volasertib 0.336 | [3] -0.222 | saracatinib 0.088

ISL2 (UniProt Q96A47)
Chain of UniProt Q96A47 (Q96A47 whole entry, looked up): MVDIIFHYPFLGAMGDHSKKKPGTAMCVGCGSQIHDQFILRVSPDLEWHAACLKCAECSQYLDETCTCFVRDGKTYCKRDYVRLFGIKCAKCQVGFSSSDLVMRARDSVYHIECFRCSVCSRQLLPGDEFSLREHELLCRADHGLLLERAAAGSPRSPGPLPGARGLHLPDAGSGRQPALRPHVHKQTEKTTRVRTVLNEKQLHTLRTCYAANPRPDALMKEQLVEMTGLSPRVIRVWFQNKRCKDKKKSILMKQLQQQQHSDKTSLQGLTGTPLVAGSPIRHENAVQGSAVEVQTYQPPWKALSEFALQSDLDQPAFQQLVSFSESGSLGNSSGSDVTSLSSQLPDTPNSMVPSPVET
inactive: barasertib -0.108 | [3] 0.018 | saracatinib 0.028 | sotrastaurin -0.107
active: [4] 0.832 | [5] -0.397

HELQ (UniProt Q8TDG4)
inactive: vemurafenib 0.12 | [1] -0.064 | barasertib 0.036 | [2] 0.048 | volasertib 0.01 | [3] -0.044 | [4] 0.038 | [5] -0.104 | saracatinib -0.058 | sotrastaurin 0.057

HNRNPUL1 (UniProt M0R247)
inactive: barasertib 0.109 | [4] 0.004 | [5] 0.037

HNRNPM (UniProt M0QZM1)
inactive: vemurafenib -0.027 | barasertib 0.229 | [2] 0.171 | saracatinib -0.066 | sotrastaurin -0.054

HS1BP3 (UniProt Q53T59)
inactive: vemurafenib -0.003 | [1] -0.012 | barasertib 0.056 | [2] 0.029 | volasertib -0.002 | [3] 0.014 | [4] -0.238 | [5] 0.092 | saracatinib 0.082 | sotrastaurin 0.013

IPP (UniProt Q9Y573)
Chain of UniProt Q9Y573 (Q9Y573 whole entry, looked up): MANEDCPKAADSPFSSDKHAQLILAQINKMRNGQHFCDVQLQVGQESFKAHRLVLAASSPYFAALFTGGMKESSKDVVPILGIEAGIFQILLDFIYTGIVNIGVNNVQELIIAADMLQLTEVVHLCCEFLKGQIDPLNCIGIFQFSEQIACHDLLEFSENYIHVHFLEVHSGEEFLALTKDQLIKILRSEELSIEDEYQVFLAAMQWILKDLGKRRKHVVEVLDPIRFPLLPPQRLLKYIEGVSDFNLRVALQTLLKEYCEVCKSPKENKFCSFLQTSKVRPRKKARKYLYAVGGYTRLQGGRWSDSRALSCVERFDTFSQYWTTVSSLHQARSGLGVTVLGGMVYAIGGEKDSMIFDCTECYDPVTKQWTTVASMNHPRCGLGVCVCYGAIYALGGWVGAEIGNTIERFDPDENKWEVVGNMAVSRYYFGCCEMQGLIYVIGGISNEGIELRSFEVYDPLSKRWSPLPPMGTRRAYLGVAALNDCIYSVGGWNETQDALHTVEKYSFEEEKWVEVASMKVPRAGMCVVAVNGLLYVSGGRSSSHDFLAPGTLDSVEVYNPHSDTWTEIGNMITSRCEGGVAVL
inactive: vemurafenib -0.102 | [1] 0.056 | [2] 0.169 | volasertib -0.162 | [3] 0.006 | [4] 0.057 | [5] -0.014 | saracatinib -0.035

HDAC3 (UniProt E7ESJ6)
inactive: [1] 0.031 | volasertib -0.16

ITPRIP (UniProt Q8IWB1)
inactive: saracatinib -0.143

GPN2 (UniProt Q9H9Y4)
inactive: vemurafenib -0.027 | [1] 0.026 | [2] -0.098 | volasertib -0.028 | [3] 0.072 | [4] 0.009 | [5] 0.019 | saracatinib 0.003 | sotrastaurin 0.021

IMPACT (UniProt Q9P2X3)
inactive: vemurafenib 0.158 | [1] -0.117 | barasertib -0.014 | [2] -0.095 | volasertib 0.053 | [3] 0.133 | [4] 0.003 | [5] -0.122 | saracatinib 0.001 | sotrastaurin 0.058

HSPBAP1 (UniProt Q96EW2)
Chain of UniProt Q96EW2 (Q96EW2 whole entry, looked up): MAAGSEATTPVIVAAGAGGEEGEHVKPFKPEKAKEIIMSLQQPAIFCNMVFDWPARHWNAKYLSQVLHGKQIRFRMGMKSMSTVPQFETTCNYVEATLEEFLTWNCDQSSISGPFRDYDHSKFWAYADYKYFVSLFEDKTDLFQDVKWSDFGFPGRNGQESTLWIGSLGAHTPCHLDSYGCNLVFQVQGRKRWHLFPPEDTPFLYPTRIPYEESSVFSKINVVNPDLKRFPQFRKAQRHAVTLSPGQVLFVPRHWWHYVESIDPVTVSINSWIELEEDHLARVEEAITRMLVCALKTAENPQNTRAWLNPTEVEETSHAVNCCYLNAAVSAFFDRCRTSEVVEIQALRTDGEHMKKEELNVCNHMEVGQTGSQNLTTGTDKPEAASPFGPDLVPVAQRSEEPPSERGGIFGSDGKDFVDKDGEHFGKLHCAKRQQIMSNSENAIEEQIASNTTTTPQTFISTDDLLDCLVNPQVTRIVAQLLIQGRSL
inactive: [1] 0.04 | barasertib 0.012 | [2] 0.155 | volasertib 0.044 | [3] -0.058 | [4] -0.293 | [5] -0.038 | saracatinib -0.054 | sotrastaurin 0.027

ITGB1BP2 (UniProt Q9UKP3)
inactive: vemurafenib 0.045 | [2] -0.07 | [4] -0.032 | [5] 0.443 | saracatinib 0.005

HMGN5 (UniProt Q5JSK9)
inactive: [1] -0.013 | barasertib -0.03 | [2] 0.039 | volasertib 0.054

HSPA8 (UniProt E9PN89)
inactive: [1] -0.06 | barasertib -0.041 | [2] 0.057 | volasertib -0.005 | [3] -0.114 | [4] -0.366 | [5] 0.32 | saracatinib -0.01 | sotrastaurin 0.308

HYDIN (UniProt Q4G0P3)
inactive: vemurafenib -0.075 | [1] 0.081 | [2] 0.089 | volasertib 0.021 | [3] 0.76 | saracatinib 0.028
